This is a sample that favours compounds with a hit; in the whole collection about 18% have one here.
KAT2A inh – GCN5L2 (KAT2A) acetyltransferase inhibition. Potency, µM (doses to about 58.9 µM), for the others: at the top dose activity change, negative = inhibition, most hits filed as inhibitors. Q92830. 390,000 compounds, 0.21% hits. GCN5L2 HAT assay, ThioGlo1 CoA-SH fluorescence
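GCN5L2 (20 nM) in 50mM HEPES pH 7.5, 0.1mM EDTA, 0.01% Tween-20 preincubated 15 min with compounds at room temperature. Reaction started with H3(1-25) 75uM, acetyl-CoA 70uM, ThioGlo1 50uM; CoA-thiol fluorescence (Ex340/Em540) read at 0 and 20 min.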
DT40 TDP1 no CPT – qHTS for Inhibitors of human tyrosyl-DNA phosphodiesterase 1 (TDP1): qHTS in cells in absence of CPT | AID 686978, 2013 | 420,000 compounds, 15% hits | DT40 Tdp1-/- hTDP1 cells, no CPT, ATP luminescence, 48 h | Potency, µM (series often up to 46.2 µM), inactives show top-dose activity change, negative = growth inhibition, hits mostly inhibitors; further: nearly all actives have a fitted effect of over 55% in size
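A cellular qHTS used chicken DT40 cells lacking endogenous Tdp1 but carrying stably transfected human TDP1. Compounds were applied without camptothecin, and cell growth kinetics were judged by ATP-dependent luminescence after ≥48 hr.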
TDP1 cell CPT – growth inhibition of DT40 Tdp1-/-;hTDP1 cells with camptothecin (screen for TDP1 inhibitors). chicken DT40 Tdp1-/-;hTDP1 cells + 20 nM CPT, ATP luminescence, 48 h. 420,000 compounds, 12% hits. Potency, µM (top dose mostly 46.2 µM), for inactives: top-dose activity change, negative = growth inhibition, most hits filed as inhibitors; further: nearly all actives have a fitted effect of over 55% in size
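Chicken DT40 Tdp1-/- cells stably complemented with human TDP1 were seeded at 400 cells/well in medium containing 20 nM camptothecin, exposed to pin-transferred compounds, and grown at 37 °C for at least 48 hr. Viability was read as ATP luminescence.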
TDP1 inh – inhibitors of human tyrosyl-DNA phosphodiesterase TDP1; recombinant TDP1, AlphaScreen DNA substrate cleavage; Potency, µM (top dose mostly 130 µM), inactives show at the top dose activity change, negative = inhibition, usual class: inhibitors; 350,000 compounds, 0.28% hits; AID 485290; further: nearly all actives have a fitted effect of over 40% in size
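Enzyme-compound mixtures sat 15 min at room temperature, followed by a 5 min reaction with 15 nM final substrate and 10 min with AlphaScreen beads. Recombinant human Tdp1 was used at 1 nM final.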
PLK1 PBD inh – blocks phosphopeptide binding to human PLK1 polo-box domain; 360,000 compounds, 2.8% hits; P53350; AID 720504; Potency, µM, inactives show max response, negative = inhibition, usual class: inhibitors; Plk1 PBD binding of FITC phosphopeptide, fluorescence polarization; further: series mostly up to about 57 µM; nearly all actives have a fitted effect of over 65% in size
Target sequence (P53350 whole entry, looked up, the tested form may be a part): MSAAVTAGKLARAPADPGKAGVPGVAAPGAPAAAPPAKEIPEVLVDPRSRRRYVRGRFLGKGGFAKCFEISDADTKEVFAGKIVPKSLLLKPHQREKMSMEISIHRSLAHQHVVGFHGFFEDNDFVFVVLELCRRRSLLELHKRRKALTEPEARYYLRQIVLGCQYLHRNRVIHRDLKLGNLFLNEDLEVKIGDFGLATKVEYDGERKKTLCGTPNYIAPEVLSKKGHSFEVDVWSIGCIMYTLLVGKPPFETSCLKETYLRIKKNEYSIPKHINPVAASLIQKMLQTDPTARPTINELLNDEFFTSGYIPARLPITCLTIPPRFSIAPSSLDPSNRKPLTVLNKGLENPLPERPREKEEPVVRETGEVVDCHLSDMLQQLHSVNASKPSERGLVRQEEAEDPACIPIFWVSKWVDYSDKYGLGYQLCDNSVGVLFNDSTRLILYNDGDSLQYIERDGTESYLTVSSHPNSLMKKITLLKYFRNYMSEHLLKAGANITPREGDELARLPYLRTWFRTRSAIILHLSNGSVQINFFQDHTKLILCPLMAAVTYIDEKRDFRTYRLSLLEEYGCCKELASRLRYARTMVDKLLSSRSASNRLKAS
VDR inh – blocks the human vitamin D receptor; VDR-SRC2-3 peptide fluorescence polarization, 2 h; Potency, µM, for the others: max response, negative = inhibition, most hits filed as inhibitors; 400,000 compounds, 0.93% hits; AID 504847
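Reagent solutions, kept cold and dark, are dispensed first; compounds are then pinned in at 23 nl, plates briefly spun, and incubated 2 h at ambient temperature. Inhibition of VDR–SRC2-3 peptide binding is read by fluorescence polarization.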
Numbers without * were called inactive; ? = inconclusive; · = no result shown; ! = a repeat was not active; [ ] = another dose, or the depositor's remark. The call rests on the fitted dose curve; in most records, active means well fitted curve in the direction sought with a large enough effect; inconclusive means small, poorly fitted or top-dose-only effect, or another doubt; inactive means no such curve, though single readings can be large; an effect the other way counts as inactive or inconclusive. On the % scale 0 is the no-effect control and ±100 the full control effect; potency means the concentration at half of the fitted maximal effect.

SMILES	KAT2A inh	DT40 TDP1 no CPT	TDP1 cell CPT	TDP1 inh	PLK1 PBD inh	VDR inh
CCn1cc(C(=O)O)c(=O)c2cc(F)c(N3CCN(C(=S)Nc4ccccc4OC)CC3)cc21	-4%	?	-18%	·	-13%	-9%
Nc1ccc(Nc2nc(-c3cc4ccccc4oc3=O)cs2)cc1	0%	8.2µM*	18µM*	10%	10%	12%
CCN(CC)S(=O)(=O)c1ccc(N2CCOCC2)c(NC(=O)C23CC4CC(CC(Cl)(C4)C2)C3)c1	-12%	23µM*	?	-1%	-4%	-20%
COc1ccc(N/C=C2\CCc3ccccc3C2=O)cc1	1%	?	?	1%	-3%	9%
O=C1OC[C@H](Cc2ccc3c(c2)OCO3)/C1=C\c1ccc2c(c1)OCO2	-12%	8.2µM*	5.8µM*	·	-1%	-13%
COc1ccc(OC)c(CN2CCCC(c3nc(C)ncc3-c3ccc(F)cc3)C2)c1 (stereo unspecified)	·	?	21µM*	·	·	·
COc1cc(OC)c(Nc2nc3ccccc3nc2-n2nc(C)cc2C)cc1Cl	-3%	?	-10%	0%	·	9%
Cc1ccccc1COc1cccn2c(N(C)C(=O)CCC3CCCC3)c(C)nc12	·	23µM*	?	·	-12%	·
CCCCCC(=O)Nc1sc(C)c(C)c1C#N	-17%	-11%	?	-8%	11µM*	?
CCCN1CCN(CC(=O)NCC(=O)Nc2cccc(C)c2C)CC1	1%	-24%	-9%	-10%	-14%	-6%
C=CCNC(=S)NNc1nc(N2CCCC2)nc(N2CCCC2)n1	13%	-20%	-28%	·	-15%	?
COC(=O)c1scc(-c2ccc(C)cc2)c1S(=O)(=O)Nc1ccc(NC(C)=O)cc1	-5%	?	18µM*	7%	·	-2%
Cn1nc(-c2ccc(Cl)cc2)cc1NC(=O)CSCC(=O)O	-6%	4%	1%	5%	-1%	7%
CC(C)c1ccc(NC(=O)C2Cc3c(-c4ccc(Cl)cc4)ccnc3O2)cc1 (stereo unspecified)	·	9.2µM*	16µM*	·	-10%	·
CCC1=Nc2cc(C(=O)NCCN3CCCC3)ccc2Sc2ccccc21	-2%	?	?	8%	-2%	-4%
O=S(=O)(Nc1ccc2c(c1)nc1n2CCOC1)c1ccc(Cl)cc1	0%	13µM*	?	2%	0%	-4%
CC(=O)Nc1ccc(SCC(=O)c2cc(C)ccc2C)cc1	5%	?	-6%	7%	19µM*	-14%
Cc1ccc(C)n1-c1nnc(N2CCC(C(=O)NCCCN3CC(C)CC(C)C3)CC2)s1 (stereo unspecified)	0%	-18%	?	3%	-11%	-8%
COc1ccccc1N(CC(=O)NCc1ccccc1)C(=O)CCC(=O)Nc1nccs1	-12%	-24%	-1%	6%	-1%	-3%
CC(C)(CNC(=O)c1cnn(-c2nccc(-c3cc4ccccc4o3)n2)c1C1CC1)N1CCOCC1	·	-4%	-8%[9.04 µM]	·	·	·
Cc1cccc(N2CCN(C(=O)c3c(C)oc4ncnc(N5CCCCC5)c34)CC2)c1C	-6%	8.2µM*	16µM*	5%	·	15%
CCOC(=O)c1c(C)oc2nc(C)nc(NCCc3ccc(OC)c(OC)c3)c12	27%	18µM*	21µM*	-5%	·	17%
COC(=O)c1c(NC(=O)CN2C(=O)c3ccccc3C2=O)sc(Cc2ccc3c(c2)OCO3)c1C	-2%	4%	-27%	-1%	-8%	-2%
CCOC(=O)C(C(=O)OCC)C(Nc1ccc(Br)cc1)c1ccccc1 (stereo unspecified)	-4%	?	29µM*	4%	-7%	79µM*
COC(=O)c1ccc(OCC2c3cc(OC)c(OC)cc3CCN2C(=O)Cc2ccc(OC)cc2)cc1 (stereo unspecified)	-1%	21µM*	?	13%	·	13%
SMILES	KAT2A inh	DT40 TDP1 no CPT	TDP1 cell CPT	TDP1 inh	PLK1 PBD inh	VDR inh
O=C1O/C(=C/c2ccccc2)c2ccccc21	-7%	-5%	1%	?	7%	4%
CCCS(=O)(=O)c1nc(S(=O)(=O)c2ccc(C)cc2)c(NCCCOC(C)C)s1	-11%	16µM*	?	0%	·	4%
COc1ccc(OC)c(NC(=O)C2CCCN(S(=O)(=O)c3cccc4nsnc34)C2)c1 (stereo unspecified)	-4%	16µM*	16µM*	6%	3.4µM*!	-20%
CCc1nc2ccccc2c(=O)n1/N=C/c1ccc(Cl)cc1	·	16µM*	-30%	·	2%	0%
COc1ccc(OC)c(CNC(=O)C2CCN(c3nc4ccccc4nc3C(F)(F)F)CC2)c1	-4%	1%	-11%	-3%	·	8%
Cc1csc(SCC(=O)NCC2Cc3cc(-c4cncnc4)ccc3O2)n1 (stereo unspecified)	·	-18%	2%	·	·	·
O=C(COc1ccccc1[N+](=O)[O-])N(Cc1cccc(Br)c1)C1CCS(=O)(=O)C1 (stereo unspecified)	-8%	?	?	1%	-17%	-2%
O=C(NCc1ccc(F)cc1)C(=O)NCC1OCCCN1S(=O)(=O)c1cccs1 (stereo unspecified)	-25%	-3%	-11%	3%	-9%	4%
CCCCC[C@H](O)C/C=C1/C(=O)C=C[C@@H]1C/C=C\CCCC(=O)O	11%	·	·	11%	·	50µM*
CC1CCn2c(nc3cc(C(=O)NCc4ccccc4)ccc32)C1 (stereo unspecified)	0%	-27%	3%	3%	·	4%
O=C(NC1CCCCCC1)C1CCN(C(=O)N2CCOc3ccccc32)CC1	0%	?	?	-1%	·	10%
CCCCCCSc1ccc([C@H]2N[C@@](CC(C)C)(C(=O)OC)[C@H]3C(=O)N(CC)C(=O)[C@@H]23)cc1	0%	21µM*	21µM*	-5%	-6%	-20%
COCc1cc(Sc2ccc(Cl)cc2)nc(C)n1	-3%	-9%	?	-3%	0%	-2%
CCOC(=O)C1(C)CCCCCN1C(=O)c1ccc(SC(F)(F)F)cc1 (stereo unspecified)	·	?	?	·	-9%	·
CCOCN(C(=O)Cn1c(COC)nc2ccccc21)c1c(C)cccc1CC	2%	?	?	5%	-2%	13%
COc1ccc(N2C(=S)N(C(=O)c3ccccc3)C(=Nc3ccccc3)C2=Nc2ccccc2)cc1	·	18µM*	?	·	21µM*	?
CC(C)c1cccc(C(C)C)c1NC(=O)CN1C(=O)NC2(CCCC2)C1=O	1%	-9%	-13%	3%	0%	-3%

Source: PubChem
